Compound activity as filed in PubChem.
KLK7 zymogen act – activates the human kallikrein-7 zymogen. P49862. purified proKLK7, EDANS-DABCYL substrate fluorescence; 100% is mature enzyme control, 0% vehicle. activation, % at 7 µM. 370,000 tested, 0.9% active. AID 652039;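 active = activation above the mean of all tested compounds plus 3 SD, computed per campaign excluding outliers beyond control limits, cut at about 13% in these data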
FGF22 binding – FGF22 (human) thermal shift binding | Q9HCT0 | recombinant FGF22 thermal shift, SYPRO orange fluorescence; percent of sucrose octasulfate shift, DMSO zero | activity (Tm shift, normalised), % at 9.99 µM | 340,000 tested, 1.5% active;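 active = mean Tm shift, scaled 0 neutral to 100 positive control, at about 1.3% or above, every replicate too, limit read from the data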
ADAM17 inh – inhibitors of human ADAM17 | recombinant ADAM17, EDANS/DABCYL FRET peptide cleavage | inhibition, % at 6.95 µM | 370,000 tested, 0.83% active | AID 720648 | P78536;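 active = inhibition above the mean of compounds lying between control limits plus 3 SD, set per campaign, cut at about 8.5% in these data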
rRNA inh HTS – inhibitors of bacterial rRNA selective over humanized ribosomes. GFP signal change (wild-type ribosome), % (test concentration not listed). E. coli WT GFP vs humanized-ribosome RFP mutants, fluorescence, 24 h; active compounds read low; DMSO median 0, no signal -100. 350,000 tested, 1.6% active. AID 720706;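 active = significant combined selectivity score with lowered wild-type GFP, culture density cut under 30%, mutant RFP and density less affected; inactive = any of these conditions unmet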
ADAM10 inh – inhibits human ADAM10; O14672; inhibition, % at 7 µM; 370,000 tested, 0.62% active; recombinant ADAM10, EDANS/DABCYL FRET peptide cleavage, 3 h;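 active = inhibition above a per-campaign cutoff equal to the mean of compounds falling between control-based bounds plus 3 SD, cut at about 20% in these data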
Target sequence (O14672 214-748 limits assumed): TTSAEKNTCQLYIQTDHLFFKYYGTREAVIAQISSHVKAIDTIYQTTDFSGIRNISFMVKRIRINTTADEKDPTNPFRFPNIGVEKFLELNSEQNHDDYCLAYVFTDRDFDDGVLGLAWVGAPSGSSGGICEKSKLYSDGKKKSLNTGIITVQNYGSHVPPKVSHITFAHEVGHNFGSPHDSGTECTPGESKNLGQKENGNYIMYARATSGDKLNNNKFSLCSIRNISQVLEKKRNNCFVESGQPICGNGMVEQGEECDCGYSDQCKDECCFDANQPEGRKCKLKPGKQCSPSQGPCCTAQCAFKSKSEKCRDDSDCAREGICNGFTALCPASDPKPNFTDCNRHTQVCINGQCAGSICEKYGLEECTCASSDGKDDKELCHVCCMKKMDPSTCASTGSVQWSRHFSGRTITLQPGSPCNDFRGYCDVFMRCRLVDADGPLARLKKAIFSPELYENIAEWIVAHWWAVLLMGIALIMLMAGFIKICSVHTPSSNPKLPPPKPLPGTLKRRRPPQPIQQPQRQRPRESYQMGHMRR
A number is an active result; - = inactive; . = no result shown. Hits are enriched below; roughly 3.8% of the tested compounds scored in any of these assays.

SMILES	KLK7 zymogen act	FGF22 binding	ADAM17 inh	rRNA inh HTS	ADAM10 inh
COc1ccccc1C(=O)NNC(=O)c1nn(Cc2ccccc2)c(=O)c2ccccc12	-	-	-	-24	-
O=C(Nc1ccc(Cl)cc1)N[C@H]1CC[C@@H](CCn2cc(Cc3ccccc3)nn2)O[C@H]1CO	.	-	.	-	.
CNC(=O)c1cc(C(=O)c2ccc(C(F)(F)F)cc2)c[nH]1	-	-	-	-	-
CCC(=O)Nc1ccc2c(c1)OC[C@H](C)N(Cc1ccccc1OC)C[C@H](C)[C@@H](OC)CN(C)C2=O	.	-	.	-	.
COc1ccc(C(=O)NC(C(=O)N2CCN(C/C=C/c3ccccc3)CC2)C(C)C)cc1 (centres undefined)	-	-	-	-	-
CC(C)CC#Cc1ccc([C@H]2[C@@H](CO)N3C(=O)CN(S(C)(=O)=O)C[C@H]23)cc1	.	.	.	-	.
C/C(CC(=O)Nc1ccc(Cl)c(Cl)c1)=N\NC(=O)Cc1ccccc1	-	-	-	-	-
O=C1CCCC/C1=N\Nc1ccc(OCc2ccccc2)cc1	-	1.5	-	-	-
O=c1oc(-c2ccc(O)c(O)c2)cc2cccc(O)c12	-	-	-	-	-
c1ccc(Cn2c(-c3ccccc3)c[n+]3c2SCCC3)cc1	-	-	-	-45.3	-
CCC(C)[C@H](NC(=O)N1CCn2c1nc1ccccc12)C(=O)NCCc1ccc(OC)c(OC)c1 (some centres undefined)	-	-	-	-19.6	-
O=C(NCCc1c[nH]c2ccccc12)C(=O)NCC1OCCCN1S(=O)(=O)c1ccc(F)cc1 (centres undefined)	-	-	-	-18	-
O=C(Cc1ccc(Cl)cc1)N1CCc2ccccc2C1	-	-	-	-28.3	-
CO[C@H]1CN(C)C(=O)c2ccc(NS(=O)(=O)c3ccccc3F)cc2OC[C@H](C)NC[C@H]1C	.	-	.	-	.
N#Cc1c(C(F)(F)F)cc(-c2ccc(Cl)cc2)[nH]c1=O	21.3	.	-	.	-
COc1ccc(Cl)cc1NC(=O)CNCc1cccs1	-	-	-	-31.8	-
CCC1(C)Cc2ccccc2-c2nc(NCCO)n(-c3ccc(C)cc3)c(=O)c21 (centres undefined)	-	.	-	.	-
c1ccc(Cn2c(NCc3ccncc3)nc3ccccc32)cc1	-	-	-	-	-
O=C(C[C@H]1CC[C@H]2[C@@H](COC[C@@H](O)CN2S(=O)(=O)c2ccc(Cl)cc2)O1)NCc1ccc(Cl)c(Cl)c1	.	-	.	-	.
COc1ccccc1OCC(=O)Nc1ccc(S(=O)(=O)N2CCCC2)cc1	-	-	-	-	-
COc1ccc(S(=O)(=O)Nc2ccc3c(c2)C(=O)N([C@@H](C)CO)C[C@@H](C)[C@H](CN(C)C(=O)CCCN(C)C)OCCCC[C@@H](C)O3)cc1	.	-	.	-	.
CCN1[C@H](C(=O)NCCc2cn(C)cn2)[C@@H](CO)[C@@H]2Cn3c(ccc(-c4cccnc4)c3=O)[C@@H]21	.	-	.	-	.
Nc1nc(-c2ccc(-c3ccccc3)cc2)cs1	-	-	-	-25	-
O=C(NCCc1ccccc1)c1ccc(-c2ccccc2C(F)(F)F)o1	-	-	-	-	-
CCNc1c([N+](=O)[O-])c(=O)n(CC)c2ccccc12	-	-	-	-33	-
SMILES	KLK7 zymogen act	FGF22 binding	ADAM17 inh	rRNA inh HTS	ADAM10 inh
Cc1cc(C)c(S(C)(=O)=O)c(N(C)N)n1	-	43	-	-	-
CS(=O)(=O)N1[C@@H]2CN(CC(F)(F)F)C[C@H]1C2c1ccc(Br)cc1 (some centres undefined)	.	.	.	-	.
Cc1cccc(-c2ccc([C@@H]3[C@@H](CO)N4CCCCN(S(=O)(=O)c5cccs5)C[C@@H]34)cc2)c1	.	-	.	-	.
O=C(Nc1cc(F)ccc1F)N1CC(=O)N2[C@H](CO)[C@@H](c3ccc(/C=C/c4ccccc4)cc3)[C@@H]2C1	.	.	.	-	.
O=C(CSc1nnnn1C1CCCCC1)N1CCCC1	-	-	-	-	-
O=C(O)c1ccc(N2C(=O)C3C4c5ccccc5C(Br)(c5ccccc54)C3C2=O)cc1 (centres undefined)	-	-	-	-35.6	-
CC(=O)c1c(O)cc(C)n(-c2ccc(F)cc2)c1=O	-	43.8	-	.	-
CCCc1c(C(=O)N/N=C(\C)c2ccc(CC(C)C)cc2)nnn1-c1nonc1N	-	44	-	-	-
CC(C)NC(=O)Nc1ccc2c(c1)CC(=O)N(C)C[C@@H](C)[C@H](CN(C)C)O2	.	.	.	-	.
O=C1Oc2ccccc2C(=O)/C1=C\N1CCN(c2ccccc2)CC1	-	-	-	-33	-
NC(=O)c1ccsc1NC(=O)CSc1nnc(Nc2ccccc2)s1	-	1.5	-	-	-
O=C(COc1ccccc1Br)Nc1ccc(S(=O)(=O)N2CCCC2)cc1	-	-	-	-23.2	-
N#Cc1ccccc1COC(=O)c1cccc(S(=O)(=O)N2CCCC2)c1	-	-	-	-28.9	-
COCC(=O)Nc1ccc2c(c1)C(=O)N(C)C[C@H](OC)[C@H](C)CN(C(=O)CC1CC1)[C@@H](C)CO2	.	-	.	-	.
O=C(Nc1ccc(NC(=O)C2CC2)nc1)c1cccs1	-	.	-	.	-
Cc1sc2nc(CN(Cc3ccccc3)C(=O)NC3CCCCC3)[nH]c(=O)c2c1C	-	.	-	.	-
COCCNc1nc(-c2cc(C)n(CCc3ccc(OC)cc3)c2C)cs1	-	43	-	-	-
C=CCn1c(SCC(=O)N(C)C2CCS(=O)(=O)C2)nnc1-c1ccccc1 (centres undefined)	-	-	-	-	-
C[C@H](CO)N1C[C@H](C)[C@@H](CN(C)S(=O)(=O)c2cn(C)cn2)Oc2ccc(NC(=O)Cc3cn(C)c4ccccc34)cc2C1=O	.	-	.	-	.
O=C(C[C@@H]1C[C@@H]2c3cc(NC(=O)Nc4ccc(C(F)(F)F)cc4)ccc3O[C@@H]2[C@@H](CO)O1)NC1CCCCC1	.	-	.	-	.
O=C(C[C@H]1C=C[C@H](NC(=O)c2ccncc2)[C@@H](CO)O1)Nc1ccccc1	.	.	.	-	.
COCCSc1nc(N)c(NC(=O)c2ccc(OC)cc2)c(=O)[nH]1	-	43.0	-	-	-
COc1ccccc1CNC(=O)CSc1ccc(-c2cccs2)nn1	-	-	-	-25.3	-
COc1ccc(NC(=O)CN(c2ccccc2)S(=O)(=O)c2ccccc2)c(OC)c1	-	-	-	-24	-
Cc1cc(C(=O)N/N=C/C=C/c2ccccc2)c(C)o1	-	-	-	-25	-
C[C@@H]1CN([C@@H](C)CO)C(=O)c2cc(NC(=O)c3ccccc3)ccc2O[C@@H](C)CCCCO[C@H]1CN(C)Cc1ccccc1	.	-	.	-	.
